target: Serine/threonine-protein kinase WNK2 (Homo sapiens) (UniProt Q9Y3S1); details: at 10 µM
Sequence (Q9Y3S1 whole entry): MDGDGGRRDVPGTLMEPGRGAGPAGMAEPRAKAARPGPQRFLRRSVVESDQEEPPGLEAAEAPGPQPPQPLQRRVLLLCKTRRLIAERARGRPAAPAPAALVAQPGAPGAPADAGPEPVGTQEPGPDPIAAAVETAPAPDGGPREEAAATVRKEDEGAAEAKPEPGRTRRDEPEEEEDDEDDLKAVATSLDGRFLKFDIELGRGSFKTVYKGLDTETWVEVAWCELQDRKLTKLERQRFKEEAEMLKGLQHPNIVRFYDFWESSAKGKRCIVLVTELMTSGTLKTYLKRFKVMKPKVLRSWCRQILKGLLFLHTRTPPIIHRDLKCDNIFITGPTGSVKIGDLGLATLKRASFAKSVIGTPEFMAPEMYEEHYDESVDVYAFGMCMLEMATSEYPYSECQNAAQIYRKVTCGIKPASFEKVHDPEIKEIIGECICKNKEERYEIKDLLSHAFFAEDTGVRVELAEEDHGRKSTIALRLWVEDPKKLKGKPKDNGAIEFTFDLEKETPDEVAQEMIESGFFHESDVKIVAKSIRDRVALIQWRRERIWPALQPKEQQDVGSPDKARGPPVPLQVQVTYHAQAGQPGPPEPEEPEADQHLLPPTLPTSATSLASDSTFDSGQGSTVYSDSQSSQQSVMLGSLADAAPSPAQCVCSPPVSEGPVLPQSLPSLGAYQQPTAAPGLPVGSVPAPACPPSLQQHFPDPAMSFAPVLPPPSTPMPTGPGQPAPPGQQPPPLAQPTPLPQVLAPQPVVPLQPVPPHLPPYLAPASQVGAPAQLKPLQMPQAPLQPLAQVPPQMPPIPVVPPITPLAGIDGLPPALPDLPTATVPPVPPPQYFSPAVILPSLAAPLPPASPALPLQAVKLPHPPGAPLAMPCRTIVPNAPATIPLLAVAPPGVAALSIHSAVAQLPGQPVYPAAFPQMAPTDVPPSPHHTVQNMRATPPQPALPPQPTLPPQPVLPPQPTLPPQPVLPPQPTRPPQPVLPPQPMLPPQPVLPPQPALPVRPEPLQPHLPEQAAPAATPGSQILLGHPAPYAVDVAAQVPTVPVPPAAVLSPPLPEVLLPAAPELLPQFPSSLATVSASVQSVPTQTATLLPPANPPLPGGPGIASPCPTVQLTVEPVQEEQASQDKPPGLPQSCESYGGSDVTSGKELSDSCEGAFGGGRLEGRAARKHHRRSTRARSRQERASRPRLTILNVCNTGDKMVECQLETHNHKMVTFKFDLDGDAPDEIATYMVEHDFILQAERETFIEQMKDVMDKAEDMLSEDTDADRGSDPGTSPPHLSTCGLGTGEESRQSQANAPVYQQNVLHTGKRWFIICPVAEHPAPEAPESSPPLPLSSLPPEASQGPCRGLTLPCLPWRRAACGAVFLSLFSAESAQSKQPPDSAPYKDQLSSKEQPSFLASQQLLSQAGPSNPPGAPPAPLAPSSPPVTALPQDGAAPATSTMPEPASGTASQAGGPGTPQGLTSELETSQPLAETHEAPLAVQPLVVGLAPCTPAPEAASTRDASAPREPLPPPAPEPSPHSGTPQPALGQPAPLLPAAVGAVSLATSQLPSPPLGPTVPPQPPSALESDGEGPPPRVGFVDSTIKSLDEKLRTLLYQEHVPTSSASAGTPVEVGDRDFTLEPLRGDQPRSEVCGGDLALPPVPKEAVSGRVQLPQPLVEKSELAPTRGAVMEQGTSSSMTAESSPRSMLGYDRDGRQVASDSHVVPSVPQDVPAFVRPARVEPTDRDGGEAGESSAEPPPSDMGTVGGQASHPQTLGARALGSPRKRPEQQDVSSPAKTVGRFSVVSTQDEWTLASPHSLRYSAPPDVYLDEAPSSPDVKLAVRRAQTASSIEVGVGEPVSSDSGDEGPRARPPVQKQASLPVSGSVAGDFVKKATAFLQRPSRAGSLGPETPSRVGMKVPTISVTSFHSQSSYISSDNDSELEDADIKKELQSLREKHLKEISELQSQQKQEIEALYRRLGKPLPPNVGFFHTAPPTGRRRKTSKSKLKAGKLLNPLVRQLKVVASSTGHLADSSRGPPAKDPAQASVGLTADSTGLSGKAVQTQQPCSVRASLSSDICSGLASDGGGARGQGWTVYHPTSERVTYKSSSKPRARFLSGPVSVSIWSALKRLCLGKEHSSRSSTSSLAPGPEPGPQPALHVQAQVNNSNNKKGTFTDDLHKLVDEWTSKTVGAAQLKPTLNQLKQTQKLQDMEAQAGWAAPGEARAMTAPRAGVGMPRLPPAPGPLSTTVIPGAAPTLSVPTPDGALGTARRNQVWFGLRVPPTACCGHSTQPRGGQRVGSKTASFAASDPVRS

SMILES	residual activity
COc1ccc2c(c[n+](C)c3c4cc5c(cc4ccc23)OCO5)c1OC	76%
O=[N+]([O-])/C=C/c1ccc2c(c1)OCO2	88%
O=C1Nc2ccc3ncsc3c2/C1=C/c1c[nH]cn1	57%
CN[C@@H]1C[C@H]2O[C@@](C)([C@@H]1OC)n1c3ccccc3c3c4c(c5c6ccccc6n2c5c31)C(=O)NC4	30%
O=c1[nH]c2ccccc2n1C1CCN(Cc2ccc(-c3nc4cc5[nH]cnc5cc4nc3-c3ccccc3)cc2)CC1	83%
O=C1NC(=O)c2c1c1c3ccccc3n3c1c1c2c2ccccc2n1C1CCC3O1	99%
COc1cc2ncnc(Nc3ccc(OCc4ccccc4)cc3)c2cc1OC	55%
CC(C)[C@H](CO)Nc1nc(Nc2cccc(Cl)c2)c2ncn(C(C)C)c2n1	46%
CCc1nc(-c2ccc(OC)cc2)[nH]c1-c1ccncc1	100%
CCn1cnc2c(Nc3cccc(Cl)c3)nc(N[C@@H]3CCCC[C@@H]3N)nc21	45%
COC(=O)[C@@]1(O)C[C@H]2O[C@]1(C)n1c3ccccc3c3c4c(c5c6ccccc6n2c5c31)C(=O)NC4	12%
C[S+]([O-])c1ccc(-c2nc(-c3ccc(F)cc3)c(-c3ccncc3)[nH]2)cc1 (configuration not stated)	101%
CC(C)(C)c1cc(C=C(C#N)C#N)cc(Br)c1O	114%
COc1cc(OC)c(/C=C2\C(=O)Nc3ccccc32)c(OC)c1	78%

target: Serine/threonine-protein kinase WNK3 (Homo sapiens) (UniProt Q9BYP7); details: at 1 µM
Sequence (Q9BYP7 whole entry): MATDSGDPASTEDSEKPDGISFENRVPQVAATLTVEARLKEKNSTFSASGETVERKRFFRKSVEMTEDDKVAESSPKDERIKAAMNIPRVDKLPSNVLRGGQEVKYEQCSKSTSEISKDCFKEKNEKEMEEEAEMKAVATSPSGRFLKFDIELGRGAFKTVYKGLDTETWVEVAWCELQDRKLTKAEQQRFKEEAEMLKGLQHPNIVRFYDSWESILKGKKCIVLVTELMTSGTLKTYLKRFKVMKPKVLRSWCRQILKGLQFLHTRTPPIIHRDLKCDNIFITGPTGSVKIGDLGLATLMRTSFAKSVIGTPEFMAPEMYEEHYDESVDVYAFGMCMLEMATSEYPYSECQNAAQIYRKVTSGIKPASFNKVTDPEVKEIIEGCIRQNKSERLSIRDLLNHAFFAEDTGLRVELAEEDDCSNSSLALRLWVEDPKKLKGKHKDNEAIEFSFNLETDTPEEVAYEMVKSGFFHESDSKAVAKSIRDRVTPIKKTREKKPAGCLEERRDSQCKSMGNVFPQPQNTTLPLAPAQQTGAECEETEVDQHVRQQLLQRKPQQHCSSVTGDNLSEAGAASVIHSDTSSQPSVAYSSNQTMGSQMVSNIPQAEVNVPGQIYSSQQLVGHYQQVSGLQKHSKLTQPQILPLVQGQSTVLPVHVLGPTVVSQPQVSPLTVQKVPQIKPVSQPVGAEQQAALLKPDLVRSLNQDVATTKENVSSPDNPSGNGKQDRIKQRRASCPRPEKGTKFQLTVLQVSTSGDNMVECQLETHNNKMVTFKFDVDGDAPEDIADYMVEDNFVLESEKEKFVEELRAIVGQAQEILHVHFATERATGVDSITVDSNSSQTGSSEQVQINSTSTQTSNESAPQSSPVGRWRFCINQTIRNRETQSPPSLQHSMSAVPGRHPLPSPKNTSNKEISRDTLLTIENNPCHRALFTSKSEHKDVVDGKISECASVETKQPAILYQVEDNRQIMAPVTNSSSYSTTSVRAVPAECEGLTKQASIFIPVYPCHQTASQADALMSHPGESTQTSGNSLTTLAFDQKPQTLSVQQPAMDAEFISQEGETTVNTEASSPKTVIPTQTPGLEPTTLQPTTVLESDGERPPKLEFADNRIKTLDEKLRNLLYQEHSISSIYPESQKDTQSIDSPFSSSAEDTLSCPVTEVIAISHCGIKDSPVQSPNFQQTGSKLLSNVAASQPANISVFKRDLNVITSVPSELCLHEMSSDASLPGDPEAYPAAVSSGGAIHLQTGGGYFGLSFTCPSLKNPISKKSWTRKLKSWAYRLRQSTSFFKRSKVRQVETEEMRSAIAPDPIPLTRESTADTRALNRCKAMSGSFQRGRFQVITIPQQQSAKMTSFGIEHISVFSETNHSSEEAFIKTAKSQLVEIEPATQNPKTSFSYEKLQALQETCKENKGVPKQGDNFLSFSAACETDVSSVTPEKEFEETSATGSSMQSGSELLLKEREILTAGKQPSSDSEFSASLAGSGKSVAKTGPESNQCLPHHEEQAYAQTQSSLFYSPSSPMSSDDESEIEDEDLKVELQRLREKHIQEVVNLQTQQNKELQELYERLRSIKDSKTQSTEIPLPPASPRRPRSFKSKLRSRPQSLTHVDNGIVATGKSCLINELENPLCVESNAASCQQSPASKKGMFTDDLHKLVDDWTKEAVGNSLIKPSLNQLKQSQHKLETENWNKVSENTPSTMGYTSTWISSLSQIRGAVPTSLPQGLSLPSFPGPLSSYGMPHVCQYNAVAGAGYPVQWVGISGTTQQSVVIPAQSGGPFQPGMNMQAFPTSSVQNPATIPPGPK

SMILES	residual activity
O=C1c2ccccc2-c2nc3nnnn3nc21	115% (inactive)
O=[N+]([O-])/C=C/c1ccc2c(c1)OCO2	88% (inactive)
O=C1Nc2ccc3ncsc3c2/C1=C/c1c[nH]cn1	84% (inactive)
CN[C@@H]1C[C@H]2O[C@@](C)([C@@H]1OC)n1c3ccccc3c3c4c(c5c6ccccc6n2c5c31)C(=O)NC4	88% (inactive)
O=c1[nH]c2ccccc2n1C1CCN(Cc2ccc(-c3nc4cc5[nH]cnc5cc4nc3-c3ccccc3)cc2)CC1	116% (inactive)
O=C1NC(=O)c2c1c1c3ccccc3n3c1c1c2c2ccccc2n1C1CCC3O1	94% (inactive)
COc1cc2ncnc(Nc3ccc(OCc4ccccc4)cc3)c2cc1OC	95% (inactive)
CC(C)[C@H](CO)Nc1nc(Nc2cccc(Cl)c2)c2ncn(C(C)C)c2n1	82% (inactive)
CCn1cnc2c(Nc3cccc(Cl)c3)nc(N[C@@H]3CCCC[C@@H]3N)nc21	87% (inactive)
COC(=O)[C@@]1(O)C[C@H]2O[C@]1(C)n1c3ccccc3c3c4c(c5c6ccccc6n2c5c31)C(=O)NC4	70% (inactive)
C[S+]([O-])c1ccc(-c2nc(-c3ccc(F)cc3)c(-c3ccncc3)[nH]2)cc1 (configuration not stated)	110% (inactive)
CC(C)(C)c1cc(C=C(C#N)C#N)cc(Br)c1O	111% (inactive)
COc1cc(OC)c(/C=C2\C(=O)Nc3ccccc32)c(OC)c1	93% (inactive)

target: Serine/threonine-protein kinase WNK3 (Homo sapiens) (UniProt Q9BYP7); details: at 10 µM

SMILES	residual activity
COc1ccc2c(c[n+](C)c3c4cc5c(cc4ccc23)OCO5)c1OC	84%
O=C1c2ccccc2-c2nc3nnnn3nc21	103%
O=[N+]([O-])/C=C/c1ccc2c(c1)OCO2	94%
O=C1Nc2ccc3ncsc3c2/C1=C/c1c[nH]cn1	67%
O=c1[nH]c2ccccc2n1C1CCN(Cc2ccc(-c3nc4cc5[nH]cnc5cc4nc3-c3ccccc3)cc2)CC1	85%
O=C1NC(=O)c2c1c1c3ccccc3n3c1c1c2c2ccccc2n1C1CCC3O1	90%
COc1cc2ncnc(Nc3ccc(OCc4ccccc4)cc3)c2cc1OC	64%
CC(C)[C@H](CO)Nc1nc(Nc2cccc(Cl)c2)c2ncn(C(C)C)c2n1	51%
CCc1nc(-c2ccc(OC)cc2)[nH]c1-c1ccncc1	108%
CCn1cnc2c(Nc3cccc(Cl)c3)nc(N[C@@H]3CCCC[C@@H]3N)nc21	56%
COC(=O)[C@@]1(O)C[C@H]2O[C@]1(C)n1c3ccccc3c3c4c(c5c6ccccc6n2c5c31)C(=O)NC4	8%
C[S+]([O-])c1ccc(-c2nc(-c3ccc(F)cc3)c(-c3ccncc3)[nH]2)cc1 (configuration not stated)	100%
CC(C)(C)c1cc(C=C(C#N)C#N)cc(Br)c1O	105%
COc1ccc2c(c1)/C(=C/c1cnc[nH]1)C(=O)N2	96%
COc1cc(OC)c(/C=C2\C(=O)Nc3ccccc32)c(OC)c1	83%

— ChEMBL document CHEMBL2218924, “A broad activity screen in support of a chemogenomic map for kinase signalling research and drug discovery” (Biochem J, 2013)
